Screening results deposited in PubChem BioAssay by National Center for Advancing Translational Sciences (NCATS).
Hits are enriched below; roughly 3.6% of the tested compounds scored in any of these assays.
Rango complex inh – qHTS Assay for Inhibitors of Rango (Ran-regulated importin-beta cargo) - Importin beta complex formation | Potency, µM (titrated, usually from 92.2 µM), inactives show top-dose inhibition of complex formation | Importin subunit beta-1 (Homo sapiens), Q14974 | 340,000 compounds, 0.031% hits | Rango CFP/YFP FRET sensor + importin beta, 45 min; calls by dose curve;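 further: potency means the concentration at half of the fitted maximal effect; 0% = DMSO wells and 100% = buffer wells lacking importin beta; nearly all actives have a fitted effect of over 15% in size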
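FRET biosensor Rango (snurportin 1 IBB between N-terminal EYFP and C-terminal Cerulean), 50 nM in PBS/1 mM DTT/0.02% Tween-20/0.1% BSA, preincubated 5 min RT with compound; 0.125 microM importin beta added, 45 min RT, CFP/YFP FRET ratio read.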
GCN5L2 inh – qHTS Assay for Inhibitors of GCN5L2. Histone acetyltransferase KAT2A (Homo sapiens), Q92830. GCN5L2 HAT assay, ThioGlo1 CoA-SH fluorescence. Potency, µM (titrated, usually from 58.9 µM), without a hit: top-dose activity change, negative = inhibition, hits mostly inhibitors. 390,000 compounds, 0.21% hits; further: potency means the concentration at half of the fitted maximal effect; on the % scale 0 is the no-effect control and ±100 the full control effect
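ThioGlo1-coupled HAT assay: 20nM GCN5L2, 70uM acetyl-CoA, 75uM H3(1-25) peptide, pH 7.5. Fluorescence read at 340/540nm at start and after 20 min at room temperature.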
Rango release inh – qHTS Assay for Inhibitors of RanGTP induced Rango (Ran-regulated importin-beta cargo) - Importin beta complex dissociation. Biochemical FRET Rango-importin beta, RanGTP-induced dissociation. AID 540253, 2011. 340,000 compounds, 0.071% hits. Potency, µM (series often up to 46.1 µM), inactives show at the highest dose activity change, negative = inhibition. Snurportin-1 (Homo sapiens) + GTP-binding nuclear protein Ran (Homo sapiens) + Importin …; calls by dose curve; further: potency means the concentration at half of the fitted maximal effect; % of control where 0% means no effect; nearly all actives have a fitted effect of over 45% in size
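Rango/importin beta premix (0.1/0.25 uM final), PBS + 1 mM DTT + 0.02% Tween-20 + 0.1% BSA; cpd 5 min RT; FRET pre-read; + RanGTP-RCC1 (0.6 uM Ran, 2 mM GTP, 0.2 uM RCC1); 45 min RT; FRET post-read, ex 430, em 486/530 nm.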
PLK1 PBD inh – qHTS for Inhibitors of PLK1-PDB (polo-like kinase 1 - polo-box domain): Primary Screen; Plk1 PBD binding of FITC phosphopeptide, fluorescence polarization; 360,000 compounds, 2.8% hits; Potency, µM, inactives show max response, negative = inhibition, actives largely listed as inhibitors; further: potency means the concentration at half of the fitted maximal effect; series mostly up to about 57 µM; on the % scale 0 is the no-effect control and ±100 the full control effect; nearly all actives have a fitted effect of over 65% in size
VDR inhibitor – Inhibitors of the vitamin D receptor (VDR): qHTS | 400,000 compounds, 0.93% hits | Vitamin D3 receptor (Homo sapiens), P11473 | VDR-SRC2-3 peptide fluorescence polarization, 2 h | AID 504847, 2011 | Potency, µM, inactives show max response, negative = inhibition, hits mostly inhibitors; further: potency means the concentration at half of the fitted maximal effect; on the % scale 0 is the no-effect control and ±100 the full control effect
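Compounds are added to VDR with labelled SRC2-3 coactivator peptide and held 2 h at room temperature. Inhibition of the VDR–peptide interaction is then read as a change in fluorescence polarization.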
PI5P4Ka inh – qHTS for Inhibitors of phosphatidylinositol 5-phosphate 4-kinase (PI5P4K) | Phosphatidylinositol 5-phosphate 4-kinase type-2 alpha (Homo sapiens), P48426 | PI5P4Kalpha enzyme, ADP-Glo luminescence, 60 min; hits give low values | max response, % | 330,000 compounds, 1.2% hits | AID 652105, 2013; active means max response of -50% or lower; inconclusive means between -30% and -50%; inactive means -30% or higher; further: value at the top dose of about 77 µM; on the % scale 0 is the no-effect control and ±100 the full control effect
Target sequence (P48426 whole entry, looked up): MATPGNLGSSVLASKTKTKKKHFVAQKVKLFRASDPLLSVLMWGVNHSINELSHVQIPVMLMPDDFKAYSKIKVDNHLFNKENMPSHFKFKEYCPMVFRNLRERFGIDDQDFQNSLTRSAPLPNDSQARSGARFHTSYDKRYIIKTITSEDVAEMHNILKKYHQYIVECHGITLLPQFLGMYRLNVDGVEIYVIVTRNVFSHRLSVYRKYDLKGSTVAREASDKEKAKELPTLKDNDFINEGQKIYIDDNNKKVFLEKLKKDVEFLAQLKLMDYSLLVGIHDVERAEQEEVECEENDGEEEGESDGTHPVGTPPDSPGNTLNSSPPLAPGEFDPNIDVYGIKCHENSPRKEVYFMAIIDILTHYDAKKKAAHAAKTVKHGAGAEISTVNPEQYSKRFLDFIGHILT
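ADP-Glo luminescence end-point read after a 60 min room-temperature kinase reaction of PI5P4Kalpha plus substrate, initiated with ATP at 5 microM final. Buffer: 0.038 M HEPES pH 7.4, EGTA, 0.1% CHAPS, 5% DMSO.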
VDR inh confirm – qHTS for Inhibitors of the vitamin D receptor (VDR): Hit Validation in Primary Screen. shares compounds with VDR inhibitor. VDR-coactivator inhibition assay, qHTS confirmation. Potency, µM, hits mostly inhibitors. 840 compounds, 89% hits; further: potency means the concentration at half of the fitted maximal effect
VDR FP fluor – qHTS for Inhibitors of the vitamin D receptor (VDR): Hit Validation using a Fluorescein Assay. Potency, µM (highest dose often 57.1 µM), without a hit: at the top dose activity change, negative = inhibition, usual class: inhibitors. VDR-coactivator binding, fluorescein fluorescence polarization. shares compounds with VDR inhibitor. 840 compounds, 48% hits. AID 602200, 2012; further: potency means the concentration at half of the fitted maximal effect
VDR bla reporter – qHTS for Inhibitors of the vitamin D receptor (VDR): Hit Validation using a Beta-Lactamase Assay | shares compounds with VDR inhibitor | VDR beta-lactamase reporter cells, FRET ratio; cells co-treated with VDR agonist LG190178 | Potency, µM (highest dose often 46.1 µM), inactives show at the highest dose activity change, negative = inhibition, actives largely listed as inhibitors | 840 compounds, 23% hits; further: potency means the concentration at half of the fitted maximal effect; on the % scale 0 is the no-effect control and ±100 the full control effect
VDR viability – qHTS for Inhibitors of the vitamin D receptor (VDR): Hit Validation using a Cytotoxicity Assay; cytotoxicity counter-screen, cell viability, qHTS; AID 602204, 2012; Potency, µM (series often up to 48.3 µM), for the others: at the highest dose activity change, negative = cytotoxicity, actives largely listed as cytotoxic; 840 compounds, 18% hits; shares compounds with VDR inhibitor;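 further: potency means the concentration at half of the fitted maximal effect; plate controls were DMSO for no effect and high-concentration cycloheximide for full effect; nearly all actives have a fitted effect of over 75% in size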
An asterisk follows results filed as active; ? = inconclusive; / = no result shown; [ ] = remark or other dose. Unless noted, the call rests on the fitted dose curve; in most records, active means well fitted curve in the direction sought with a large enough effect; inconclusive means small, poorly fitted or top-dose-only effect, or another doubt; inactive means no such curve, though single readings can be large; an effect the other way counts as inactive or inconclusive.

SMILES | Rango complex inh | GCN5L2 inh | Rango release inh | PLK1 PBD inh | VDR inhibitor | PI5P4Ka inh | VDR inh confirm | VDR FP fluor | VDR bla reporter | VDR viability
CCCSc1ncc(Cl)c(C(=O)Nc2ccc(S(=O)(=O)N(C)c3ccccc3)cc2)n1 | / | 0.5% | / | / | 17.0% | / | / | / | / | /
COc1ccc2c(c1)cc1c(=O)n(CC(=O)NC(C)C)nc(C)n12 | / | -6.0% | / | / | -1.4% | / | / | / | / | /
S=c1[nH]nc(-c2ccco2)n1-c1ccc(Cl)cc1 | -0.7% | 0.8% | 10.9% | -19.0% | -1.0% | -21.8 | / | / | / | /
CNC(=O)c1nnsc1S(=O)c1ccc(Cl)cc1 (stereo not drawn) | -12.8% | -16.2% | 6.4% | 0.947µM* | 5.62µM* | ? | 3.77* | 4.47µM* | 16.4µM* | ?
CCc1ccc(C(=O)/C=C/c2ccc([N+](=O)[O-])o2)cc1 | 4.1% | -3.2%[0.501 µM] | -2.6% | 5.97µM* | 31.6µM* | -29.7 | 6.7* | ? | 16.4µM* | ?
COC(=O)NNC(=O)c1ccc(Cl)cc1Cl | -0.6% | 0.9% | -21.4% | 0.7% | -8.4% | 3.1 | / | / | / | /
O=C(Oc1ccc(Br)cc1C(=O)/C=C/c1ccccc1F)c1ccco1 | -8.8% | / | ? | -16.0% | 44.7µM* | 4.7 | ? | 7.08µM* | -8.6% | ?
CCCCC/C=C\C\C=C/C=C/C=C/[C@@H](SCC(NC(=O)CCC(N)C(=O)O)C(=O)NCC(=O)O)[C@@H](O)CCCC(=O)O (stereo partly drawn) | / | / | / | / | -7.7% | / | / | / | / | /
COc1ccc(NC(=O)/C(Cl)=C(/Cl)S(=O)Cc2ccccc2)cn1 (stereo not drawn) | -0.6% | 2.2% | -2.9% | 2.12µM* | 14.1µM* | -5.2 | 4.23* | ? | ? | ?
Cc1ccc(C2C(=O)N(C3CCCCCC3)CC(=O)N2CCC2=CCCCC2)cc1 (stereo not drawn) | / | 3.4% | / | / | 21.9% | / | / | / | / | /
CCOCCc1nnc(NC(=O)C2CCN(C(=O)c3ccco3)CC2)s1 | 0.1% | -5.6% | 22.1% | -15.6% | -17.7% | 0.5 | / | / | / | /
COc1ccccc1NCCC(=O)O | 0.4% | -7.8% | 4.4% | -5.2% | -12.1% | 1.4 | / | / | / | /
CC1CCc2c(sc(NC(=O)CCC(=O)O)c2C(=O)NC2CC2)C1 (stereo not drawn) | -1.3% | -14.9% | 2.0% | 5.32µM* | 56.2µM* | -26.4 | 26.7* | 28.2µM* | 10.2% | -5.3%
COc1ccc(-c2nc3ccc(NS(=O)(=O)c4ccc(Cl)cc4)cc3o2)cc1 | / | -7.8% | / | / | 10.9% | / | / | / | / | /
O=C1ON=C(c2ccccc2)/C1=C/c1ccco1 | 0.9% | -6.3% | -3.2% | 1.06µM* | ? | -21.2 | 8.44* | ? | -30.3% | ?
O=C1C(=O)c2c(C(=O)c3ccccc3)coc2-c2ccccc21 | -0.3% | -11.1%[0.501 µM] | 8.8% | ? | 3.16µM* | -8.6 | 4.23* | ? | ? | 18.4µM*
CCc1ccc(/C=C/C(=O)c2ccc(S(=O)(=O)N(C)C)cc2)cc1 | ? | -1.9% | 35.3% | -8.9% | ? | 4.9 | ? | 6.31µM* | 32.8% | ?
Cc1sc2ncnc(SCC(=O)N3CCCC3)c2c1C | 0.3% | -20.1% | 4.1% | -5.1% | 9.2% | -3.2 | / | / | / | /
O=C(NCc1cccnc1)/C(=C\c1ccc(-c2cccc(Cl)c2)o1)S(=O)(=O)c1ccccc1 | ? | 10.7% | 10.6% | -29.7% | 44.7µM* | 0.5 | 23.8* | ? | 6.51µM* | 18.4µM*
c1ccc(Cc2nn3c(COc4ccccc4)nnc3s2)cc1 | 4.7% | -25.4% | 21.8% | 4.23µM* | 79.4µM* | / | 23.8* | ? | 11.5% | 28.3%
Cc1ccc(S(=O)(=O)n2ccc3cccnc32)cc1 | 0.1% | -0.9% | -0.1% | -4.7% | -5.6% | -5.1 | / | / | / | /
CN(C)c1ccc(-c2nc(N3CCNCC3)c3ccccc3n2)cc1 | / | -21.2% | / | / | ? | / | / | / | / | /
O=C(NC1CC(=O)N(c2ccccc2)C1)c1ccc(S(=O)(=O)N2CCCCC2)cc1 (stereo not drawn) | / | -10.3% | / | / | -13.7% | / | / | / | / | /
CCCNC(=O)c1nnsc1S(=O)c1ccc(Cl)cc1 (stereo not drawn) | -1.3% | -12.5% | 13.0% | 0.752µM* | ? | ? | 0.891* | 1µM* | 13µM* | 21.2µM*
COC(=O)CC1=NN(c2ccc(OC)cc2)C(=O)/C1=C\c1ccc(Cl)cc1 | 3.6% | -22.6% | -7.2% | 2.38µM* | 39.8µM* | -14.3 | 21.2* | ? | -4.9% | -10.1%
CCS(=O)(=O)c1ncc(Cl)c(C(=O)Nc2ccc(S(=O)(=O)N3CCC(C)CC3)cc2)n1 | 4.2% | -6.3% | -11.1% | ? | 14.1µM* | -19.8 | 5.32* | 3.55µM* | 8.2µM* | 3.66µM*
